Assay outcomes as filed in PubChem.
CHT inh – inhibits the human high affinity choline transporter; Q9GZV3; CHT-expressing cells, membrane potential dye, choline response; active compounds read low; B-score at 10 µM; 310,000 compounds, 0.86% hits;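 active = B-score over 3 SD under the library average, and starting fluorescence ratio not unusually high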;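 note: choline stimulus applied at its EC90 after an EC20 pre-addition; B-score computed on integrated fluorescence ratio after choline addition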
CHT allo act – allosteric activators of human choline transporter CHT; CHT-expressing cells, membrane potential dye, choline EC20; active compounds read high; LV-AA mutant CHT in HEK293 cells; Q9GZV3; 310,000 compounds, 0.49% hits; B-score at 10 µM;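 active = initial fluorescence not abnormally high and integrated response B-score, plate-corrected, over 3 SD above library mean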
MEKK2wt PB1 HTS – raises or lowers MEK5 binding to wildtype human MEKK2 PB1 domain | 290,000 compounds, 1.1% hits | Q9Y2U5 | bead flow cytometry, Alexa488-MEK5 binding to MEKK2 WT; actives lie on both sides | binding response (% of control), % at 10 µM | AID 1531; in the data active = binding response below about 67% or above about 130%
Mot1-301 SUMO – inhibitors of SUMOylation pathway: yeast Mot1-301 growth rescue. growth rescue, % at 18.8 µM. S. cerevisiae Mot1-301 growth rescue, ATP luminescence, 38.5C; percent above DMSO median, 100 means doubled. 320,000 compounds, 1% hits;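 active = every valid replicate shows activation above 250% relative to neutral control wells; inactive = the rest, any valid replicate at or below 250%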;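 note: OY570 slx delta 5 strain wells were the positive control but not used for scaling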
MEKK3 PB1 HTS – raises or lowers MEK5 binding to the human MEKK3 PB1 domain | Q99759 | bead-based flow cytometry, Alexa488-MEK5 binding to MEKK3; actives lie on both sides; 0 = blocked by unlabeled MEK5, 100 = vehicle | binding response (% of control), % at 10 µM | 290,000 compounds, 1.4% hits | AID 1529;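 active = binding response more than 3 SD above or below the average of its plate-row segment, actives on both sides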;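 note: Alexa488 bead fluorescence after subtracting the streptavidin-only scavenger bead signal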
Target sequence (Q99759 whole entry, looked up, the tested form may be a part): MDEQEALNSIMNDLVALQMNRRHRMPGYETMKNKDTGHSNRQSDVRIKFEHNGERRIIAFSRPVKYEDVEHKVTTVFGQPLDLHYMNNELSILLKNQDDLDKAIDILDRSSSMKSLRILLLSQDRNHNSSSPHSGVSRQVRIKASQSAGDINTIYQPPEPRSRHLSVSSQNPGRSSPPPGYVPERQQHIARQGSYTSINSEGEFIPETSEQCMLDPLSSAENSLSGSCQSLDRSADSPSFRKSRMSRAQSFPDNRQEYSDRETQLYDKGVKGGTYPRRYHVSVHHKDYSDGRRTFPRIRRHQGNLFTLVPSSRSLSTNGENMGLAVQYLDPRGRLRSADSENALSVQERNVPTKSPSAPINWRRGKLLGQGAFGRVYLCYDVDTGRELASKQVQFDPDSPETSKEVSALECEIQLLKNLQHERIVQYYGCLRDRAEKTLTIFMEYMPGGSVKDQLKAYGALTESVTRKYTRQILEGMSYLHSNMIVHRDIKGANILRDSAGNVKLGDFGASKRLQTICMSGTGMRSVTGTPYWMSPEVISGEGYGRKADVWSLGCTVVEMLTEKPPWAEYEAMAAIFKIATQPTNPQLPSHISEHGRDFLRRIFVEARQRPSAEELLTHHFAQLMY
MEKK2 mut-MEK5 – signal of MEK5 binding to mutant human MEKK2 PB1 domain. bead flow cytometry, Alexa488-MEK5 binding to MEKK2 mutant. percent response, % at 10 µM. 290,000 compounds, 0.35% hits. AID 1530; in the data active = percent response above about 24%, passing the limit was not always enough
MEKK2wt confirm – raises or lowers MEK5 binding to wildtype human MEKK2, retest; AID 1892; 5,900 compounds, 2.4% hits; bead flow cytometry, Alexa488-MEK5 binding to MEKK2 WT; actives lie on both sides; binding response (% of control), % at 10 µM; shares compounds with MEKK3 PB1 HTS; in the data active = binding response below about 16% or above about 210%; inactive = in between
MEKK2mut confirm – signal of MEK5 binding to mutant human MEKK2, retest; shares compounds with MEKK3 PB1 HTS; bead flow cytometry, Alexa488-MEK5 binding to MEKK2 mutant; percent response, % at 10 µM; 5,900 compounds, 2% hits; in the data active = percent response mostly above about 71%, no sharp cut-off; inactive = mostly below about 38%;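 note: higher means compound restores mutant binding toward wildtype level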
MEKK3 confirm – MEKK3-MEK5 PB1 inhibition, single concentration confirmation | 5,900 compounds, 1.8% hits | AID 1894 | binding response (% of control), % at 10 µM | bead flow cytometry, Alexa488-MEK5 binding to MEKK3; active compounds read low | shares compounds with MEKK3 PB1 HTS;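 active = binding response below 72% of control, or above a set upper limit, though filed actives all read lower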;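 note: 100% = DMSO only wells and 0% = binding blocked by excess unlabeled MEK5; lower values mean stronger disruption of MEK5 binding to MEKK3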
* marks the source's active call; other numbers are inactive results; i = inactive; . = no result shown; [ ] = dose if it differs, or a comment. This is a sample that favours compounds with a hit; in the whole collection about 4.1% have one here.

SMILES	CHT inh	CHT allo act	MEKK2wt PB1 HTS	Mot1-301 SUMO	MEKK3 PB1 HTS	MEKK2 mut-MEK5	MEKK2wt confirm	MEKK2mut confirm	MEKK3 confirm
COc1ccc(S(=O)(=O)N[C@@H](CC(C)C)C(=O)O)cc1	i	i	87.0	5.5	80.0*[inhibitor]	-4.0	102.0	2.0	106.0
OC(COc1ccc2ccccc2c1)CN1CCCC1 (centres undefined)	i	i	102.0	-13.5	90.0	2.0	.	.	.
CC(C)N1CCN(Cc2coc3ccccc3c2=O)CC1CCO (centres undefined)	i	i	120.0	1.6	131.0*	0.0	76.0	-22.0	64.0*
COc1ccc(Br)cc1CN(C)CC(=O)Nc1cccc(S(=O)(=O)N2CCCC2)c1	.	.	.	6.8	.	.	.	.	.
CCN1CCN(Cc2ccc(NC(=O)c3ccc(C)c(NC(=O)c4c[nH]c5cc(C(F)(F)F)ccc5c4=O)c3)cc2C(F)(F)F)CC1	i	i	199.0*	-0.7	115.0	83.0*	224.0*	131.0*	93.0
COc1ccc2nc(NC(=O)c3sc4nc(C)cc(C)c4c3N)sc2c1	i	i	48.0	13.7	48.0*[inhibitor]	-11.0	90.0	-5.0	90.0
CCc1ccc(NC(=O)C2CCN(S(=O)(=O)c3cccs3)CC2)cc1	i	i	95.0	16.7	100.0	-6.0	.	.	.
Cc1c(C(=O)OCC(C)C)[nH]c2c1C(=O)CC(c1cccs1)C2 (centres undefined)	i	i	105.0	-2.2	104.0	1.0	.	.	.
Fc1ccc(CN2CCC(Cc3ccccc3)CC2)cc1F	i	i	112.0	79.6	103.0	11.0	.	.	.
CCCCCCCCCCOC(=O)Cn1c(COc2ccc(Cl)cc2)[n+](C)c2ccccc21	i	i	349.0*	-58.2	115.0	101.0*	204.0	54.0	108.0
Cc1cc(C)n2nc(Nc3ccccc3)cc2n1	i	i	80.0	3.3	81.0*[inhibitor]	-7.0	94.0	-2.0	100.0
N#CC1=C(N)OC2=C(C(=O)CCC2)[C@]12C(=O)N(CC(N)=O)c1ccccc12	i	i	-1.0*[inhibitor]	-14.5	0.0*[inhibitor]	-21.0	104.0	1.0	97.0
Cc1ccc(-c2nn(-c3ccccc3)cc2CO)cc1	i	i	110.0	6.3	107.0	11.0	.	.	.
Cc1nc2ccc(NC(=O)c3cccnc3)cc2s1	i	i	60.0	2.7	50.0*[inhibitor]	-13.0	105.0	7.0	104.0
Cc1cccc(C(=O)NCc2nnc3c4ccccc4c(-c4ccccc4)nn23)c1	i	i	107.0	-29.7	146.0*	0.0	95.0	-4.0	94.0
Clc1ccc(N/N=C/c2ccncc2)cc1Cl	i	i	97.0	128.5	101.0	-2.0	.	.	.
CCOC(=O)CN1C(=O)C(C)(C)Oc2ccc(C(=O)Nc3ccccc3)cc21	i	i	75.0	-12.9	72.0*[inhibitor]	-11.0	101.0	5.0	100.0
CCOC(=O)C1=C(COC(=O)COc2cc(C)ccc2C)NC(=O)NC1C (centres undefined)	i	i	.	-8.8	.	.	.	.	.
N#Cc1cc(Sc2ccccn2)c(Sc2ccccn2)cc1C#N	i	i	103.0	14.0	100.0	6.0	.	.	.
COc1ccc(CNCc2cccc(Cl)c2)cc1	i	i	99.0	211.6	101.0	-1.0	.	.	.
CCN(CC)CCNC(=O)c1ccc(NC(=O)c2cccc(S(=O)(=O)N3c4ccccc4CC3C)c2)cc1 (centres undefined)	i	i	174.0*	-3.7	105.0	37.0*	135.0	20.0	108.0
O=C(NNC(=O)C1CC1)c1cc(Br)c(Br)s1	.	.	.	32.1	.	.	.	.	.
Cc1ccc(NCC(=O)N/N=C/c2cccc(Oc3ccccc3)c2)cc1	i	i	107.0	14.9	134.0*	1.0	104.0	-3.0	100.0
O=C(O)COc1cccc(NC(=O)c2ccccc2)c1	i	i	106.0	-7.9	105.0	4.0	.	.	.
CCCCn1c(N)c(N(C)C(=O)C2CC(=O)N(Cc3ccco3)C2)c(=O)[nH]c1=O (centres undefined)	.	.	.	-14.6	.	.	.	.	.
SMILES	CHT inh	CHT allo act	MEKK2wt PB1 HTS	Mot1-301 SUMO	MEKK3 PB1 HTS	MEKK2 mut-MEK5	MEKK2wt confirm	MEKK2mut confirm	MEKK3 confirm
Nc1cccc(C(=O)NCCNC(=O)c2cccc(N)c2)c1	i	i	98.0	5.0	98.0	7.0	.	.	.
COc1ccccc1C1C(C(C)=O)=C(O)C(=O)N1CCc1ccccc1 (centres undefined)	i	i	10.0*[inhibitor]	2.9	42.0*[inhibitor]	-17.0	110.0	5.0	106.0
CCOc1ccc(CNCCNC(=O)c2nonc2N)cc1	i	i	100.0	10.7	106.0	-1.0	.	.	.
Cc1ccc(-c2nn(-c3ccccc3)cc2CNCc2ccccc2)cc1	i	i	193.0*	-4.0	111.0	36.0	173.0	34.0	104.0
Cc1nc(NC(=S)NC(=O)COc2ccc(Cl)cc2)ccc1Br	i	i	104.0	55.4	139.0*	-1.0	101.0	4.0	102.0
COC(=O)CNC(c1ccccc1)c1cc(Br)ccc1N (centres undefined)	i	i	97.0	-6.8	98.0	-3.0	.	.	.
O=C(Nc1ccc(S(=O)(=O)N2CCCC2)cc1)c1cccc(OC(F)F)c1	i	i	.	-34.0	.	.	.	.	.
CC(=O)n1nc(-c2ccccc2)nc1NCc1ccc(F)cc1	i	i	104.0	-17.3	105.0	-2.0	.	.	.
Cc1cccc(C(C)(C)C)c1OCCn1ccnc1	i	i	-1.0*[inhibitor]	99.8	-1.0*[inhibitor]	-21.0	92.0	-5.0	98.0
Cc1csc(SCC(=O)NC(=O)NCCC(C)C)n1	i	i	96.0	2.3	100.0	-2.0	.	.	.
Cc1ccc(C)c(-n2nnnc2SCC(=O)NCC2CCCO2)c1 (centres undefined)	.	.	.	-4.7	.	.	.	.	.
CC(C)N(CCCNC(=O)Cn1c(=O)c2cccn2c2ccc(F)cc21)Cc1ccccc1	i	i	111.0	2.5	97.0	3.0	.	.	.
O=S(=O)(Nc1nc2ccccc2nc1NCC1CCCO1)c1ccccc1 (centres undefined)	i	i	70.0	-20.2	53.0*[inhibitor]	-25.0	94.0	-7.0	96.0
